Screens: PubChem BioAssay, National Center for Advancing Translational Sciences (NCATS)
A selection: hits, their analogues and other compounds. The true share with any hit is near 5.7%.
ATXN2 expr inh: Primary qHTS for Inhibitors of ATXN expression. HEK-293 ATXN2-luciferase reporter, luminescence, 24 h. Potency, µM (doses to about 57 µM), inactives show at the highest dose activity change, negative = inhibition, actives largely listed as inhibitors. 360,000 tested, 0.72% active; further: potency means the concentration at half of the fitted maximal effect; on the % scale 0 is the no-effect control and ±100 the full control effect; nearly all actives have a fitted effect of over 55% in size
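ATXN2-luciferase reporter cells (luciferase flanked by upstream and downstream ATXN2 gene portions) were treated 24 h at 37 °C with compounds at up to 57 uM. SteadyGlo luminescence gave expression; GF-AFC fluorescence gave viability.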
HepG2 viability: qHTS for Inhibitors of TGF-b: Cytotox Counterscreen. 410,000 tested, 0.76% active. Potency, µM (top dose mostly 46.1 µM), for the others: at the highest dose activity change, negative = cytotoxicity, usual class: cytotoxic. HepG2 CAGA-GFP viability, ATP luminescence, 18 h; further: potency means the concentration at half of the fitted maximal effect
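HepG2 CAGA-GFP cells (1000/well, DMEM with 1% FBS) received compound, then TGF-beta at 500 pg/mL final, and were incubated 18 hours at 37 degrees C. Viability was read by CellTiter-Glo luminescence. Media-only wells were set as complete cell-killing and DMSO as no toxicity.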
IL-1B inflam inh: qHTS for Inhibitors of Inflammasome Signaling: IL-1-beta AlphaLISA Primary Screen. THP-1 LPS/ATP IL-1B secretion, AlphaLISA, 16 h; hits give low values. activity change, % at 57.5 µM. 360,000 tested, 4.7% active. AID 743279, 2014; in the data active means activity change below about -50%; inconclusive means mostly about -30% to -49%; further: on the % scale 0 is the no-effect control and ±100 the full control effect
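THP-1 cells pretreated 1 hr with compounds (up to 57.5 uM final), then stimulated with LPS (250 ng/mL final) plus ATP (1.25 mM final); secreted IL-1B measured by AlphaLISA after 16 hr, decreased signal indicating inhibition.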
ATXN viability: Viability Counterscreen for Primary qHTS for Inhibitors of ATXN expression; S2 cells (HEK-293 line with an ATXN2-luciferase reporter) viability, CellTiter-Fluor protease fluorescence, 24 h; Potency, µM (titrated, usually from 56.7 µM), usual class: cytotoxic; 400,000 tested, 0.49% active; AID 651635, 2014; further: potency means the concentration at half of the fitted maximal effect; nearly all actives have a fitted effect of over 40% in size
TGFb inhibitor: qHTS for Inhibitors of TGF-b; Potency, µM (top dose mostly 46.1 µM), for inactives: at the highest dose activity, negative = inhibition, hits mostly inhibitors; HepG2 CAGA-GFP TGF-b/SMAD3 reporter, GFP fluorescence, 18 h; TGF-beta stimulated, 500 pg/mL final; 410,000 tested, 1.2% active; further: potency means the concentration at half of the fitted maximal effect; on the % scale 0 is the no-effect control and ±100 the full control effect; nearly all actives have a fitted effect of over 65% in size
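HEPG2 CAGA-GFP, 1000 cells/well; 2 h settle, 37 C; cpd via pin tool; TGF-b 500 pg/mL final; 18 h, 37 C; GFP imaging ex488/em500-530; %Activity normalised to -TGF-b and +DMSO controls; CRC fit, curve class.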
Starred values were filed as active, the others as inactive; i = inactive; ? = inconclusive; · = no result shown; ! = not active in a repeat; [ ] = another dose, or the depositor's remark. Unless noted, the call rests on the fitted dose curve; in most records, active means well fitted curve in the direction sought with a large enough effect; inconclusive means small, poorly fitted or top-dose-only effect, or another doubt; inactive means no such curve, though single readings can be large; an effect the other way counts as inactive or inconclusive.

SMILES | ATXN2 expr inh | HepG2 viability | IL-1B inflam inh | ATXN viability | TGFb inhibitor
CC(=O)c1ccc(NC(=O)CSc2nccn2Cc2ccc3c(c2)OCO3)cc1 | · | -15% | · | · | ?
COc1ccc(CN(C)CC(=O)Nc2ccccc2-c2ccccc2)c(OC)c1 | -20% | -1% | -51* | i | ?
CCOc1ccc2[nH]c3c(NCCO)ncnc3c2c1 | 1% | 0% | -26 | i | -22%
COc1ccc(Cl)cc1NC(=O)CNc1ccccc1CN(C)C1CCCCC1 | · | -1% | -214* | i | -17%
C=C(/C=C/c1ccc(N(C)C)cc1)c1nc2ccccc2s1 | · | -31% | · | · | -20%
CCOC(=O)[C@H](CCc1ccccc1)N[C@H]1CCc2ccccc2N(CC(=O)O)C1=O | 24µM*! | 12% | 10 | 35µM*! | 9%
CC(CC(=O)c1cccs1)CC(=O)c1cccs1 | 57% | -13% | -7 | i | 5%
Cc1ccc2c(c1)C1CC(C)(O2)N(c2cccc(C(=O)NC3CCN(Cc4ccccc4)CC3)c2)C(=O)N1 (stereo unspecified) | 0% | -12% | -53* | i | -2%
O=C(Nc1ccc(OC(F)F)cc1)c1nc(SCc2ccccc2F)ncc1Cl | · | -11% | · | · | -1%
CCOC(=O)c1c(-c2ccc(C)cc2C)csc1NC(=O)c1ccccc1Cl | 5% | -1% | · | i | 3%
CC(C)CCn1c(=O)c2ccccc2n2c(CCl)nnc12 | ? | -3% | · | ? | 3%
Nc1cccc2cccnc12 | · | -38% | · | · | -13%
Cc1ccc2c(=O)cc(C(=O)Nc3ccc(S(=O)(=O)N(C)Cc4ccccc4)cc3)oc2c1C | -8% | 0% | · | i | 2%
COc1ccc(-c2nnc(C3CCN(S(=O)(=O)c4cccc(Cl)c4)CC3)o2)cc1 | 18µM* | -48% | · | 11µM* | ?
CC(C)(C)c1ccc(C(=O)C[n+]2ccc(Cl)c3ccc(Cl)cc32)cc1 | · | -55% | · | · | ?
CCOc1ccc(C2Nc3ccc4ccccc4c3-c3c2c(=O)oc2ccccc32)cc1 (stereo unspecified) | -23% | -6% | -55* | i | 1%
C/C=C/c1cccc(-c2nc(C(=O)NC3CCC3)cc3c2[C@H](CCO)N(S(=O)C(C)(C)C)C3)c1 (stereo partly specified) | 4% | 4% | -19 | i | ?
CCN(CC)CC(O)Cn1c2ccccc2c2ccccc21 (stereo unspecified) | -21% | -26% | ? | i | 27%
CCc1ccc(NS(=O)(=O)c2ccc3[nH]c4c(c3c2)CCCCCC4)cc1 | 11% | -100% | · | ? | ?
Oc1ccc(NC(=S)N=Nc2c(O)[nH]c3ccccc23)cc1 | -16%[11.3 µM] | -15% | -66* | ? | ?
C=CCn1c(COc2cccc(C)c2C)nnc1SCC(=O)N1CCN(c2ccccc2)CC1 | ? | -69% | -55* | i | 4.5µM*
COc1cccc2cc(C(=O)NCc3ccco3)c(=Nc3ccc(C(=O)O)cc3)oc12 | ? | -3% | -85* | ? | -14%
O=C(NC(=S)NCc1ccc(Cl)cc1Cl)c1ccco1 | -2% | -18% | -67* | ? | 0%
Cc1cccc(C(=O)Nc2ccc(N3CCC(N4CCCCC4)CC3)c(C(=O)O)c2)c1 | 16% | 0% | · | i | 0%
Cc1nn(C(=O)c2cccc(Cl)c2)c(C)c1S(=O)(=O)N1CCOCC1 | 2% | 24% | · | i | 4%
SMILES | ATXN2 expr inh | HepG2 viability | IL-1B inflam inh | ATXN viability | TGFb inhibitor
Cc1cccc(NC(=O)CNC(=O)Cn2ncc(Cl)c(Cl)c2=O)c1C | ? | 1% | -100* | · | ?
Cc1ccc2nc(Cl)c(CN(Cc3cccs3)C(=O)C3CC3)cc2c1 | -19% | -31% | -4 | i | ?
CCc1ccc2oc(-c3cccc(NC(=O)c4ccc(-c5cccc([N+](=O)[O-])c5)o4)c3)nc2c1 | 60% | -3% | · | ? | 6%
COc1ccc(C2(c3ccc(OC)cc3)NC(=O)N(CC(=O)N(C)C3CCC(C)CC3)C2=O)cc1 (stereo unspecified) | 2% | 12% | -56* | ? | ?
COc1cc(OC)c(/C=C/c2cc3ccccc3c[n+]2C)c(OC)c1 | · | -37% | · | · | 7.9µM*
CCn1c(/C=C/c2ccccc2C)nc2ccccc2c1=O | -12% | -26% | -9 | i | -20%
CC(=O)c1c(-c2ccccc2)[nH]c2ccccc12 | -34% | -21% | -7 | ? | -1%
C=C1C=CS(=O)(=O)N(C(CC(C)C)C(=O)OC)C1 (stereo unspecified) | · | -25% | · | · | -27%
NC(=S)N/N=C/c1ccc(-c2ccc(SC(F)F)cc2)o1 | -17% | -53% | -30 | i | 10µM*
O=C(NC(=S)Nc1cccc([N+](=O)[O-])c1)C1CCCC1 | 3% | -10% | -23 | i | -13%
CC(C)[C@H](NC(=O)c1ccccc1Cl)C(=O)Nc1nc(-c2ccccn2)cs1 | ? | -27% | 71 | ? | 1%
CCSc1nnc2ccc(-c3ccc(OC)c(OC)c3)nn12 | 18% | -15% | -68* | i | 12%
Cc1ccc(N2CC(NC(=O)Cc3ccc(F)cc3)CC2=O)cc1C (stereo unspecified) | · | 0% | · | · | -1%
N#Cc1cc2ccccc2nc1N | -11% | 0.28µM* | 17 | i | ?
N#C/C(=C\c1c[nH]c2ccccc12)C(N)=O | · | -1% | -15 | ? | 5%
C=CC[C@H](CC(=O)N(CCO)Cc1ccccc1)C(=O)N[C@H](COC(=O)[C@@H](CC=C)Cc1ccc(F)cc1)C(C)(C)C | ? | 0% | -61* | · | ?
COc1cc2oc3cc(C#Cc4ccc(N)cc4)ccc3c(=O)c2cc1OC | ? | -28% | -61* | · | ?
O=C(Nc1cccc(-c2nc3ccccc3[nH]2)c1)c1cccc(NC(=O)c2ccco2)c1 | ? | -111% | -95* | 32µM* | ?
CCOC(=O)c1cc(-c2ccccc2)sc1NC(=O)C(C)C | -8% | -4% | -22 | i | 0%
Cc1ccnc(NS(=O)(=O)c2ccc(NC(=O)c3ccc([N+](=O)[O-])s3)cc2)n1 | ? | 11µM* | -21 | i | ?
CCCN(CCC)CCCNC(=O)c1sc2nc3n(c(=O)c2c1C)CCC3 | · | -50% | · | · | ?
CCOc1ccccc1NC(=O)Nc1cc(C(=O)NCc2ccc(C)cc2)ccc1N1CCCC1 | -6% | -9% | · | ? | 0%
Cc1cccc(NC(=S)N/N=C/c2ccc([N+](=O)[O-])s2)c1 | 20µM* | 6.3µM* | 0 | · | 7.1µM*
CCCn1c(NC(=S)Nc2ccccc2)nc2ccccc21 | -4% | -70% | -26 | i | ?
